Reference: PubChem BioAssay (NCI)
About 79,000 compounds went through this panel and 15% of them were active in at least one assay; those are over-represented in the sample as a whole. Calls of active or inactive are those of the source. Rule as the data show it: active = growth inhibition above about 70%; inactive = the rest.

What was measured:
[1] = NCI Yeast Anticancer Drug Screen. Data for the rad50 strain (AID 155);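 also: 0% = growth of vehicle-only cultures of the same strain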; conditions: S. cerevisiae rad50 strain growth inhibition; at 50.0 µM; stronger effect = higher value
Summary of the method: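 DNA repair mutant yeast, compound exposure, growth read-out; inhibition is taken relative to vehicle.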

[2] = NCI Yeast Anticancer Drug Screen. Data for the mec2-1 strain (AID 157); conditions: S. cerevisiae mec2-1 strain, at 50.0 µM, stronger effect = higher value
Summary of the method: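 Compounds were applied to mec2-1 yeast cells. Their growth was then compared with that of vehicle-treated cultures to give growth inhibition.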

[3] = NCI Yeast Anticancer Drug Screen. Data for the sgs1 mgt1 strain (AID 161);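 also: 0% = growth of cultures given vehicle only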; conditions: S. cerevisiae sgs1 mgt1 strain, at 50.0 µM, stronger effect = higher value
Summary of the method: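 Percent growth inhibition was derived by comparing compound-exposed mutant yeast with vehicle-exposed cultures. The strain carries alterations in DNA damage repair.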

[4] = NCI Yeast Anticancer Drug Screen. Data for the cln2 rad14 strain (AID 165);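 also: 0% = growth equal to vehicle treated cultures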; conditions: S. cerevisiae cln2 rad14 strain, at 50.0 µM, stronger effect = higher value
Summary of the method: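 Strain: cln2 rad14 yeast, altered in cell cycle control and DNA damage repair. Read-out: growth inhibition vs vehicle.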

[5] = NCI Yeast Anticancer Drug Screen. Data for the bub3 strain (AID 167); conditions: S. cerevisiae bub3 mutant strain, at 50.0 µM, stronger effect = higher value
Summary of the method: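 In this screen, a yeast mutant lacking normal mitotic checkpoint function is challenged with compound. Relative growth versus vehicle gives the inhibition value.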

[6] = NCI Yeast Anticancer Drug Screen. Data for the mlh1 rad18 strain (AID 175); conditions: S. cerevisiae mlh1 rad18 strain growth inhibition; at 50.0 µM; stronger effect = higher value
Summary of the method: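 A repair-deficient yeast strain is exposed to test compound, and growth is scored relative to vehicle-treated controls.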

Measured: growth inhibition

c1ccc(Nc2nnc(-c3nsc4ccccc34)o2)cc1
inactive: [1] -34.5% | [2] -40.9% | [3] -42.8% | [4] -1.4% | [5] -31.9% | [6] -35.9%

Cn1ncc2c(=O)[nH]c(N)nc21
inactive: [1] 6.65% | [2] 31.2% | [3] -19.6% | [4] 1.2% | [5] -3.15% | [6] -5.85%

Cc1ccc(SC(=O)Cc2ccc([N+](=O)[O-])cc2)cc1
active: [1] 96.6% | [2] 98% | [3] 98.2% | [4] 88.3% | [5] 96.2% | [6] 96.8%

COc1ccc(OC)c(N2C(=O)C(=O)C(C(C)=O)C2=O)c1 (configuration not stated)
inactive: [1] 27.7% | [2] -1.95% | [3] 7.15% | [4] 25.1% | [5] 7.65% | [6] 16.5%

CSc1ncc2c(C#N)c3sc4ccccc4n3c(=O)c2n1
inactive: [1] 14.8% | [2] -8.05% | [3] 32.4% | [4] 12.4% | [5] 26.5% | [6] -21.1%

COC(=O)C1(CC(=O)CC(=O)CC2(C(=O)OC)NC(=S)NC(=O)C2C#N)NC(=S)NC(=O)C1C#N (configuration not stated)
inactive: [1] -17.4% | [2] 19.9% | [3] -24.6% | [4] 4.05% | [5] 5.55% | [6] 13.8%

O=C(Oc1ccc2c(c1)CCN2C(=O)c1cc2c(cc1[N+](=O)[O-])OCO2)c1ccc2c(c1)OCO2
inactive: [1] 17.4% | [2] 7.2% | [3] -2.3% | [4] 5.7% | [5] -4.8% | [6] 11.2%

Nc1ccn(C2OC(CCl)C(O)C2O)c(=O)n1 (configuration not stated)
inactive: [1] 17.2% | [2] 3.2% | [3] -4.15% | [4] 4.1% | [5] -39.9% | [6] -36.1%

Cc1ccc(S(=O)c2cccs2)cc1 (configuration not stated)
inactive: [1] 2.15% | [2] -28.1% | [3] -49% | [4] -38.9% | [5] -18% | [6] -28.8%

CC(=O)Nc1c(C)cc(C)cc1[N+](=O)[O-]
inactive: [1] 8.05% | [2] 7.15% | [3] -12.9% | [4] 2.65% | [5] 6.4% | [6] 22.1%

C=CCNC(=O)N(CCC)CCCC(NC(C)=O)C(=O)NCc1ccccc1 (configuration not stated)
inactive: [1] -9.75% | [2] -27.5% | [3] -14.8% | [4] 10.4% | [5] -17.1% | [6] -9.7%

Cc1cccc(Cl)c1NC(=O)Nc1ccc(C#N)cc1
inactive: [1] 15.4% | [2] -10.6% | [3] 17.9% | [4] 5.35% | [5] -3.45% | [6] -1%

CC(C)CCOC(=O)C(C)(O)C(Cl)c1ccccc1 (configuration not stated)
inactive: [1] 2.9% | [2] 2.55% | [3] -13.2% | [4] 1.35% | [5] 6.25% | [6] -6.95%

COC(=O)N1C2c3ccccc3C(c3ccccc32)N1C(=O)OC
inactive: [1] 6% | [2] 21.5% | [3] 11.3% | [4] -54.8% | [5] 32.8% | [6] 33.8%

Cc1n[nH]c(=S)n1C
inactive: [1] -25.2% | [2] -6.05% | [3] -4.25% | [4] -23.2% | [5] 8.55% | [6] 12.8%

COc1cc(C)c([N+](=O)[O-])cc1[N+](=O)[O-]
inactive: [1] 4.15% | [2] 8.2% | [3] 9.65% | [4] -2.35% | [5] -10.1% | [6] 1%

COc1ccc(-c2oc3ccccc3c(=O)c2O)cc1OC
inactive: [1] 2.3% | [2] 9.9% | [3] 16.2% | [4] -10.8% | [5] 21.4% | [6] -11.1%

Cc1nc(Nc2ccccc2Cl)sc1C(=O)CC(=O)C(N)=O
inactive: [1] 37.1% | [2] 20.9% | [3] 39.4% | [4] 24.1% | [5] 2.7% | [6] 48.6%

NNC(=O)CC(O)C(=O)NN (configuration not stated)
inactive: [1] -4.7% | [2] -0.8% | [3] -1.85% | [4] 11.4% | [5] -1.75% | [6] 4.75%

O=[N+]([O-])c1ccccc1S(=O)(=O)N(CCCCCN(S(=O)(=O)c1ccccc1[N+](=O)[O-])S(=O)(=O)c1ccccc1[N+](=O)[O-])S(=O)(=O)c1ccccc1[N+](=O)[O-]
inactive: [1] -5.75% | [2] -5.95% | [3] 10.8% | [4] 20.6% | [5] -27.9% | [6] -11.4%

CN1CCC(C)(c2ccccc2)C(=O)C1 (configuration not stated)
inactive: [1] 2% | [2] 3.85% | [3] 11% | [4] -28.6% | [5] -10.3% | [6] 12.7%

CCN(CC)CC#CCCCN(CC)CC
inactive: [1] -29.3% | [2] -30.2% | [3] -27.9% | [4] 1.75% | [5] -44.5% | [6] -7.6%

O=[N+]([O-])c1ccccc1SCl
inactive: [1] 11.7% | [2] 5.5% | [3] 5.05% | [4] -21.9% | [5] 2% | [6] 6.7%

CCO/C=N/n1c(C(=O)NCCCOC)nc2ccccc2c1=O
inactive: [1] -6.25% | [2] -20.3% | [3] 7.4% | [4] -5.6% | [5] 4.9% | [6] 1.75%

CC1CC(=O)N2CCCNC2=C1C#N (configuration not stated)
inactive: [1] -0.55% | [2] 4.6% | [3] 12.8% | [4] 19.2% | [5] 3.75% | [6] 26.1%

Cc1nc(N)sc1N=Nc1ccc(Br)cc1Br
active: [1] 85.2% | [3] 86.8% | [6] 76.4%
inactive: [2] 68.8% | [4] 63.1% | [5] 46.9%

O=C(O)c1sccc1Cc1ccsc1
inactive: [1] -6.85% | [2] -10.8% | [3] -8.65% | [4] -27.6% | [5] -25.9% | [6] 5%

N#C/C(=C1\OC(=O)C(c2ccc(Br)cc2)=C1O)c1ccc(Br)cc1
inactive: [1] 8.15% | [2] 2.45% | [3] -4% | [4] 5.3% | [5] -3.85% | [6] 26.4%

O=C(CBr)c1c2c(cc3c1CCCC3)CCCC2
inactive: [1] 1.75% | [2] -1.35% | [3] -2.05% | [4] -4.9% | [5] 33% | [6] -16.6%

O=C1C=C(Nc2ccc(Cl)cc2Cl)c2ccccc2C1=O
inactive: [1] 30.2% | [2] 17.7% | [3] 17.2% | [4] 29% | [5] 27.9% | [6] 37.5%

CCCCOC(=O)c1ccccc1OC
inactive: [1] -16.1% | [2] 7.2% | [3] -2.3% | [4] 16.9% | [5] 12.1% | [6] -6.9%

CN(C)NC(=O)/C=C\C(=O)O
inactive: [1] -12.6% | [2] -17.4% | [3] -9.8% | [4] -6.9% | [5] -7.45% | [6] -3.2%

COc1ccc(C2CC(=O)C(C(=O)OC3CCCCC3)C2c2ccc(OC)cc2)cc1 (configuration not stated)
inactive: [1] 13.9% | [2] 16.2% | [3] 15.8% | [4] 28.1% | [5] -3.25% | [6] 19.5%

Cc1cccc(C(=O)OC2CCCCC2)c1
inactive: [1] 1.85% | [2] 1.2% | [3] -3.1% | [4] -30.4% | [5] 23.9% | [6] 0.5%

Cc1ccc(Sc2ccc3ccccc3c2)nc1
inactive: [1] 6.75% | [2] -8.2% | [3] -17.6% | [4] -12.2% | [5] 5.05% | [6] -16.9%

CCc1ccc2ccccc2c1N
inactive: [1] 20.6% | [2] 8.05% | [3] 6.1% | [4] -1.65% | [5] -0.3% | [6] 15.1%

COc1ccc(C(=O)C(C)(CCC#N)CCC#N)cc1
inactive: [1] -10.3% | [2] -6.3% | [3] 3.25% | [4] -44.6% | [5] 14.3% | [6] 2.3%

CC(=O)OCC1OC(n2cnc3c(N)ncnc32)C(O)C1O (configuration not stated)
inactive: [1] -3.7% | [2] -6.45% | [3] -6.15% | [4] -39.7% | [5] 4.5% | [6] -11.2%

C#Cc1nc(N)c2ncn(C3OC(COS(N)(=O)=O)C(O)C3O)c2n1 (configuration not stated)
inactive: [1] 17.1% | [2] 32.5% | [3] 7.9% | [4] 28.4% | [5] 10.3% | [6] 10.6%

Nc1ccc(COCCOCc2ccc(N)cc2)cc1
inactive: [1] -4.35% | [2] 1.7% | [3] -4.25% | [4] -5.6% | [5] 2.8% | [6] 17.4%

O=C(NC(=Nc1ccccc1)SCSC(=Nc1ccccc1)NC(=O)c1ccco1)c1ccco1
inactive: [1] -5.85% | [2] -7.9% | [3] -45.7% | [4] 12.7% | [5] -4.7% | [6] -12.4%

c1scc2c1COCCOCCOCCOCCOCCOCCOC2
inactive: [1] -21.7% | [2] -14.8% | [3] 10.4% | [4] 5.05% | [5] 6.3% | [6] -6.9%
